Several values for one entry are separate records, joined by “and”; a condition that tells them apart may be missing. Identical values can stand only once. The panel holds about 83,000 compounds, 20% with a hit somewhere; the sample as a whole holds those more often.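 Step 1: grow cells in 96-well plates. Step 2: add test compound at a single concentration. Step 3: incubate 48 h. Step 4: record percent growth.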 Activity calls are given as the source filed them. Rule for the calls: active = growth percent below 10; inactive = the rest.

Common to all, as to test: NCI-60 one-dose screen, 48 h (100 = growth as untreated, 0 = no growth, -100 = all killed)
Common to all, as to details: 10 µM unless noted

Assay [1] deals with T-47D breast.
Assay [2] deals with BT-549 breast.
In assay [3] the test system is MDA-MB-435 melanoma.
The test system of assay [4] is MCF7 breast.
Assay [5] concerns HCT-116 colon.
The test system of assay [6] is HCC-2998 colon.
Assay [7] concerns KM12 colon.
In assay [8] the test system is MDA-MB-468 breast.
Assay [9] deals with SW-620 colon.

On to `CCCN(CCC)S(=O)(=O)c1ccc(C(=O)O)cc1.CCCN(CCC)S(=O)(=O)c1ccc(C(=O)O)cc1.[Cl][Pt+2][Cl].[NH2-].[NH2-]`, for which the growth was 26.3% (inactive) in [1]; -78.8% (active) in assay [2]; -54.6% (active) in assay [3]; 8.34% (active) in [4]; 2.04% (active) in assay [5]; -27.6% (active) in assay [6]. Moreover, the growth in assay [7] was 17.8% (inactive); in [8], -54.3% (active).
In the case of `O=C1Nc2cc(-c3ccc(NS(=O)(=O)c4ccc([N+](=O)[O-])cc4)cc3)ccc2/C1=C/c1ccc[nH]1`, the growth was 15.9% (inactive) in assay [1]; -23% (active) in [2]; 1.34% (active) in assay [3]; -23.6% (active) in assay [4]; -48.6% (active) in [5]; 32.2% (inactive) in assay [6]. Also, the values for the growth in assay [7] and in [8] were 27.5% (inactive) and -29.6% (active), respectively.
As to `CCN1CCN(Cc2ccc(C(=O)Nc3cccc(Nc4ccc5c(OC)cccc5n4)c3)cc2C(F)(F)F)CC1`, the growth is -71.4% (active) in [1]; -94% (active) in [2]; -94.9% (active) in assay [3]; -89.1% (active) in assay [4]; -56.4% (active) in assay [5]; -94% (active) in [6]. Further, the growth was -37.6% (active) in [7] and -94.7% (active) in assay [8].
Take `COc1cc(C2CC(c3ccc(C(F)(F)F)cc3)=Nc3c(N)nc(N)nc3N2)ccc1Oc1nc(Nc2ccc(F)cc2)nc(N(C)C)n1` (centres undefined): the growth in assay [1] was 57.8% (inactive); in assay [2] it was 70.3% (inactive); in assay [3], 59.7% (inactive); in assay [9], 53.2% (inactive); in assay [5] it was -16.4% (active); in assay [6], -17.8% (active). The growth in [7] is 32.6% (inactive); in [8], -8.26% (active).
On to `CC(C)CN1C(=O)/C(=C\C(=O)c2cc3ccccc3oc2=O)c2ccccc21`, for which the growth is 44.7% (inactive) in assay [1]; 111% (inactive) in assay [2]; 98.8% (inactive) in [3]; 41% (inactive) in [9]; 91.2% (inactive) in assay [5]; 118% (inactive) in [6]. Moreover, the growth in assay [7] was 103% (inactive); in assay [8], 32.6% (inactive).
`O=C(c1ccc(Cl)cc1)C1[C@H](c2ccccc2Cl)[C@@H](c2ccccc2)NC12C(=O)Nc1ccc(Cl)cc12` (some centres undefined): the growth in [1] was -71.1% (active); in assay [2], -87.2% (active); in [3] it was -87.5% (active); in assay [4], -37.7% (active); in [5] it was -89.3% (active); in assay [6], -85.6% (active). In addition, the growth in assay [7] was -48% (active); in assay [8], -52.5% (active).
In the case of `C=CCn1c(O)c(N=Nc2nc(-c3cc4ccccc4oc3=O)cs2)c2ccccc21`, the growth in assay [1] was 88.8% (inactive); in assay [2], 67.3% (inactive); in assay [3], 98.5% (inactive); in assay [9] it was 101% (inactive); in assay [5] it was 39.3% (inactive); in [6], 78.4% (inactive). For the same molecule, the growth was 79.4% (inactive) in [7] and 70.3% (inactive) in assay [8].
For the molecule `COc1cc(/C=C/C(=O)c2cnn(-c3cc(=O)[nH]c4ccccc34)c2C)cc(OC)c1OC`, the growth in assay [1] is 10.7% (inactive); in assay [2], -4.19% (active); in assay [3] it was 21.1% (inactive); in [9] it was 24.4% (inactive); in assay [5], 5.92% (active); in assay [6], -1.51% (active). Further, the growth in assay [7] is 4.79% (active); in [8], -35.3% (active).
Take `COc1ccc(-c2cc(C)nc3[nH]c(=O)sc23)cc1`: the growth in [1] was -15.1% (active); in [2] it was 58.9% (inactive); in assay [3], 78.7% (inactive); in assay [4] it was 83.8% (inactive); in [5] it was 52.1% (inactive); in [6], 84.2% (inactive). The figures for the growth in [7] and in assay [8] were 81.3% (inactive) and 76% (inactive), respectively.
For the molecule `Cc1cc(C(NC(=O)C2CC3(CC(Nc4cccc5c4C(=O)N(C4CCC(=O)NC4=O)C5=O)C3)C2)c2ccc3c(c2)OC(F)(F)O3)c(O)c2ncccc12` (centres undefined), the growth in [1] is 11.5% (inactive); in [2], 9.92% (active); in assay [3] it was 28.5% (inactive); in assay [4], 8.12% (active); in [5] it was 15.6% (inactive); in assay [6], 36.6% (inactive). In addition, the growth is 17.5% (inactive) in [7] and -30.6% (active) in [8].
On to `N#CCc1nnc(NC(=O)c2ccc(-n3c(=O)[nH]c4ccccc4c3=O)cc2)s1`, for which the growth in assay [1] is 100% (inactive); in [2], 109% (inactive); in assay [3], 106% (inactive); in assay [4], 90.6% (inactive); in assay [5], 103% (inactive); in assay [6], 108% (inactive). For the same molecule, the growth in assay [7] and in assay [8] was 121% (inactive) in each case.
Turning to `O=C(CCl)Nc1ccc(C(=O)/C=C/c2cc3ccccc3nc2Cl)cc1`, the growth in assay [1] is -46.9% (active) and 51.1% (inactive); in assay [2], -82.4% (active) and 45.6% (inactive); in [3], -54.9% (active) and 52.1% (inactive); in assay [4], -57.1% (active) and 24.9% (inactive); in assay [5], 8.67% (active) and 39.7% (inactive); in assay [6] it was -93.4% (active) and 51.1% (inactive). Moreover, the growth was -68.6% (active) and 22.5% (inactive) in assay [7]; -82.5% (active) and 54.9% (inactive) in assay [8].
Turning to `COc1ccc(NC2=C(I)C(=O)C(C)=C(C)C2=O)cc1`, the growth was -21.1% (active) in assay [1]; 81.4% (inactive) in assay [2]; -72.4% (active) in assay [3]; -8.31% (active) in assay [4]; -3.05% (active) in assay [5]; 118% (inactive) in assay [6]. Moreover, the growth was 19.1% (inactive) in [7] and -42.3% (active) in assay [8].
Turning to `Nc1ccc(-c2ccc3ncnc(N4CCc5cc(F)c(Cl)cc54)c3c2)cn1`, the growth in assay [1] was 10.7% (inactive); in [2], -9.19% (active); in assay [3], 28% (inactive); in assay [9], 55.8% (inactive); in assay [5], -52.9% (active); in [6], 38.2% (inactive). Besides, the values for the growth in [7] and in assay [8] were 35.6% (inactive) and -78% (active), respectively.
Take `COc1ccc(-c2nc3ccccc3n2CC(=O)N=Nc2c(O)[nH]c3ccc(Br)cc23)cc1`: the growth is 90.9% (inactive) in assay [1]; 53.3% (inactive) in assay [2]; 23.3% (inactive) in [3]; 43.7% (inactive) in [4]; 51.9% (inactive) in [5]; 108% (inactive) in assay [6]. Further, the growth in assay [7] is 71.1% (inactive).

The record behind these values is PubChem BioAssay (NCI).
